Reference: PubChem BioAssay (Tox21)
Several values for one entry are separate records, joined by “and”; a condition that tells them apart may be missing. Identical values can stand only once. Records with an inconclusive call do not appear. Activity calls are given as the source filed them. Unless noted, calls come from the whole dose curve; as a rule, active = well fitted curve in the direction sought with a large enough effect in the repeat runs; inconclusive = weak or mixed curves; inactive = no such curve, though single readings can be large; an effect the other way counts as inactive or inconclusive.

Columns and labels:
[1] = qHTS assay to identify small molecule antagonists of the androgen receptor (AR) signaling pathway using the MDA cell line in the presence of 0.5 nM R1881 - cell viability counter screen (AID 1259242); note: nearly all actives have a fitted effect of over 45% in size; note: potency is the fitted concentration of half-maximal effect
Outline: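 Human breast carcinoma MDA-kb2 cells, cultured without CO2, receive compounds alongside 0.5 nM (final) R1881 agonist. After 16 hr at 37C, viability is taken as live-cell protease signal.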

[2] = qHTS assay to identify small molecule HDAC inhibitors - cell viability counter screen (AID 1259365); note: series mostly up to about 92 µM; nearly all actives have a fitted effect of over 50% in size
Outline: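 Cytotoxicity was gauged in wild-type HCT-116 cells after a brief 2hr treatment with DMSO-dissolved compounds at 37C and 5% CO2, using CellTiter-Glo luminescence developed for 30min at room temperature.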

[3] = qHTS assay to identify small molecule agonists of the sonic hedgehog signaling (Shh) pathway - cell viability counter screen (AID 1259366); note: nearly all actives have a fitted effect of over 50% in size; note: potency is the fitted concentration of half-maximal effect
Outline: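 Stable Gli1-Luc NIH/3T3 clone, 2,000 cells/well. Compound exposure 24hr at 37C. Read-out: CellTiter-Fluor fluorescence.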

[4] = qHTS assay to identify small molecule antagonists of the sonic hedgehog signaling (Shh) pathway - cell viability counter screen (AID 1259367); note: nearly all actives have a fitted effect of over 55% in size; note: potency is the fitted concentration of half-maximal effect
Outline: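 Tox21 library chemicals were tested on a Gli1-Luc NIH/3T3 clone (2,000 cells/well) stimulated by conditioned medium; viability was quantified as fluorescence from CellTiter-Fluor reagent added at 23 hr.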

[5] = qHTS assay to identify small molecule agonists of the sonic hedgehog signaling (Shh) pathway (AID 1259368; calls by dose curve;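 note: NIH/3T3-derived 3T3Gli1-Luc cells carrying a stable Gli1-driven firefly luciferase reporter; series mostly up to about 92 µM; nearly all actives have a fitted effect of over 15% in size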)
Outline: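 Stable NIH/3T3 Gli1-Luc reporter clone; 24 hr cpd exposure after a 4 hr settling period; luminescence endpoint.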

[6] = qHTS assay to identify small molecule HDAC inhibitors (AID 1259364);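 note: wild-type HCT-116 cells with endogenous class I/II HDAC activity; top concentration of the series differs between compounds; nearly all actives have a fitted effect of over 45% in size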
Outline: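 After a 2 hr compound incubation (37C, 5% CO2), HCT-116 cells seeded at 1,500/well the day before received HDAC-Glo reagent; signal read as luminescence after 30 min at room temperature.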

[7] = qHTS assay to identify small molecule antagonists of the sonic hedgehog signaling (Shh) pathway (AID 1259369; calls by dose curve; note: nearly all actives have a fitted effect of over 45% in size; note: potency is the fitted concentration of half-maximal effect)
Outline: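 Gli1 transcriptional reporter (firefly Luc) in NIH/3T3 background, conditioned-medium activated. 24hr exposure, luminescence endpoint.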
% is set by controls: 0 for no effect and ±100 for the full control effect.

c1cc2c3c(c1)ccc1cccc(c13)C2
inactive: Potency [1] | Potency [2] | Potency [3] | Potency [4] | Potency [5]

O=C(O)CCCCCCC(=O)O
inactive: Potency [1] | Potency [6] | Potency [2] | Potency [3] | Potency [4] | Potency [5] | Potency [7]

Clc1ccc(C(c2ccccc2Cl)C(Cl)Cl)cc1 (stereo not drawn)
inactive: Potency [1] | Potency [6] | Potency [2] | Potency [3] | Potency [4] | Potency [5] | Potency [7]

[O]=[Zr]
inactive: Potency [1] | Potency [6] | Potency [2] | Potency [4] | Potency [5] | Potency [7]

Cc1cccc(Br)c1
active: Potency [7] 27.4 µM
inactive: Potency [1] | Potency [6] | Potency [2] | Potency [3] | Potency [5]

SCCCCCCCCS
inactive: Potency [1] | Potency [2] | Potency [3] | Potency [4] | Potency [5] | Potency [7]

CCCCCCCCCC(=O)N(C)C
inactive: Potency [1] | Potency [2] | Potency [3] | Potency [4] | Potency [5]

C=CC(C)C#N (stereo not drawn)
inactive: Potency [1] | Potency [6] | Potency [2] | Potency [3] | Potency [4] | Potency [5] | Potency [7]

CN1[C@@H]2CC[C@@H]1CC(OC(=O)C(CO)c1ccccc1)C2 (stereo partly drawn)
inactive: Potency [1] | Potency [6] | Potency [2] | Potency [3] | Potency [4] | Potency [7]

Oc1ccc(-c2ccc(O)cc2)cc1
active: Potency [7] 6.15 µM
inactive: Potency [1] | Potency [2] | Potency [5]

CCNc1nc(NC(C)CC)nc(OC)n1 (stereo not drawn)
active: Potency [7] 30.6 µM
inactive: Potency [1] | Potency [6] | Potency [2] | Potency [3] | Potency [4] | Potency [5]

CCCCCCC(C)OC(=O)COc1nc(F)c(Cl)c(N)c1Cl (stereo not drawn)
inactive: Potency [1] | Potency [6] | Potency [3] | Potency [4] | Potency [5] | Potency [7]

CC(C)c1cccc(C(C)C)c1N1C(=O)c2ccc(O)cc2C1=O
active: Potency [7] 13.7 µM
inactive: Potency [1] | Potency [2] | Potency [4] | Potency [5]

C/C=C/c1ccc(OC)c(OC)c1
inactive: Potency [1] | Potency [6] | Potency [2] | Potency [3] | Potency [4] | Potency [5] | Potency [7]

CNCC[C@H](Oc1cccc2ccccc12)c1cccs1
active: Potency [1] 26.6 µM | Potency [3] 26.6 µM | Potency [4] 33.5 µM | Potency [7] 2.37 µM
inactive: Potency [6] | Potency [2] | Potency [5]

CC(C)(c1cc(Br)c(O)c(Br)c1)c1cc(Br)c(O)c(Br)c1
active: Potency [7] 60.9 µM and 64.9 µM
inactive: Potency [1] | Potency [6] | Potency [2] | Potency [3] | Potency [4] | Potency [5]

CCCCCCC(C)Nc1ccc(Nc2ccccc2)cc1 (stereo not drawn)
active: Potency [7] 27.3 µM
inactive: Potency [1] | Potency [6] | Potency [2] | Potency [5]

Cc1cc(Nc2ccc(O)cc2)ccc1N
inactive: Potency [5]
active: Potency [1] 48.3 µM | Potency [3] 30.5 µM | Potency [4] 24.2 µM

CC(C)(C)CC(C)(C)c1ccccc1O
inactive: Potency [1] | Potency [6] | Potency [5]
active: Potency [3] 54.8 µM | Potency [4] 48.8 µM | Potency [7] 27.4 µM

COC(=O)[C@]1(C)CCC[C@@]2(C)[C@H]1CC=C1C=C(C(C)C)CC[C@@H]12
inactive: Potency [1] | Potency [6] | Potency [2] | Potency [3] | Potency [4] | Potency [5] | Potency [7]

CCCCCCOc1cc(C)c(O)c(C)c1C
inactive: Potency [1] | Potency [6] | Potency [5]
active: Potency [4] 61.9 µM | Potency [7] 61.9 µM

COC(=O)NCCC[Si](OC)(OC)OC
inactive: Potency [1] | Potency [6] | Potency [2] | Potency [3] | Potency [5] | Potency [7]

CC(C)c1ccc(O)c(C(C)C)c1
inactive: Potency [1] | Potency [6] | Potency [2] | Potency [3] | Potency [4] | Potency [5] | Potency [7]

CCCCC(CC)COC(=O)c1ccc(O)cc1 (stereo not drawn)
active: Potency [4] 54.3 µM | Potency [7] 43.3 µM
inactive: Potency [1] | Potency [6] | Potency [2] | Potency [3] | Potency [5]

CCN(CC)c1ccc(N)cc1
active: Potency [1] 17.7 µM | Potency [3] 35.3 µM | Potency [7] 4.99 µM
inactive: Potency [6] | Potency [2] | Potency [5]

S=C(SSSSSSC(=S)N1CCCCC1)N1CCCCC1
active: Potency [3] 5.35 µM | Potency [4] 7.56 µM
inactive: viability change, negative = cytotoxic [1] -10.8% [at 19 µM] | activity change, negative = inhibition [6] -8.72% [at 19 µM] | activity change [5] -10.5% [at 18.9 µM, active compounds read high]

CCOC(=O)CN
inactive: Potency [1] | Potency [6] | Potency [2] | Potency [3] | Potency [4] | Potency [5] | Potency [7]

CCC1CCCCC1
inactive: Potency [1] | Potency [6] | Potency [2] | Potency [3] | Potency [4] | Potency [5] | Potency [7]

Cc1nc(Nc2ncc(C(=O)Nc3c(C)cccc3Cl)s2)cc(N2CCN(CCO)CC2)n1
inactive: Potency [1] | Potency [6] | Potency [2] | Potency [5] | Potency [7]
active: Potency [3] 0.075 µM

CCCCCCCCCCCC(=O)N(CC)CC
inactive: Potency [1] | Potency [6] | Potency [2] | Potency [3] | Potency [4] | Potency [5] | Potency [7]
